Records with an inconclusive call do not appear. Active and inactive are the calls of the source. Unless noted, calls follow the shape of the full dose curve.
Tests used:
[1] = Nuclear factor erythroid 2-related factor 2/antioxidant responsive element (Nrf2/ARE) small molecule agonists: qHTS cell viability counter screen in human keratinocytes (AID 1919968; active = well fitted curve in the direction sought with a large enough effect in the repeat runs; an effect the other way counts as inactive or inconclusive; also: nearly all actives have a fitted effect of over 55% in size)
In short: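 CellTiter-Fluor fluorescence, read 1 h after reagent, gave viability in the same wells as the ARE-luciferase assay. KeratinoSens cells (1,500/well) had 23 h compound exposure at 37 C/5% CO2 following 5 h plating.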

[2] = molecular target: Gonadotropin-releasing hormone receptor (Homo sapiens) (UniProt P30968); experiment: Human gonadotropin-releasing hormone receptor (GnRHR) small molecule agonists, calcium flux assay in GnRHR-HEK293 cells (AID 1920063); also: nearly all actives have a fitted effect of over 35% in size
In short: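 Agonist mode: compounds at 15 concentrations, in triplicate, went onto calcium dye-loaded GnRHR-HEK293 cells. Intracellular calcium was then followed as 480/540 nm fluorescence at 1 s intervals over 3 min.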

[3] = molecular target: KiSS-1 receptor (Homo sapiens) (UniProt Q969F8); experiment: Human kisspeptin (KISS1R) small molecule agonists, calcium flux assay in KISS1R-HEK293 cells (AID 1920064; active = well fitted curve in the direction sought with a large enough effect in the repeat runs; an effect the other way counts as inactive or inconclusive)
In short: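 Agonist mode: intracellular calcium rise tracked at 1 s intervals over 3 min (480/540 nm) immediately after compound addition to dye-loaded KISS1R-HEK293 stable cells. Each compound tested at 15 concentrations in triplicate.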

[4] = G protein-coupled receptor (GPCR) small molecule agonists, calcium flux assay: HEK293 wild type cell line counter screen (AID 1920065)
In short: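 Calcium flux counter screen: compound added in agonist mode at 15 concentrations in triplicate to dye-loaded parental HEK293 cells. Fluorescence (480/540) read kinetically for 3 min; ATP served as positive control.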

[5] = p53 small molecule agonists, cell-based qHTS assay with human liver microsomes (AID 1963577);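 also: p53 response element beta-lactamase reporter cells with liver microsomes plus NADPH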
In short: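 With metabolic activation: human liver microsomes (0.5 mg/mL final) plus NADPH (0.5 mg/mL final) added alongside compounds to p53RE-bla cells; 16 h 37 C exposure; beta-lactamase read by LiveBLAzer fluorescence.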

[6] = p53 small molecule agonists, cell-based qHTS assay with rat liver microsomes (AID 1963578)
In short: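 Metabolic activation by rat liver microsomes and NADPH, each 0.5 mg/mL final, added right after compounds to p53RE-bla reporter cells (4,000/well, plated 5 h earlier). 16 h at 37 C, then LiveBLAzer substrate for 2 h at room temperature in the dark; fluorescence read-out.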

[7] = p53 small molecule agonists, cell-based qHTS assay with human liver microsomes: qHTS cell viability counter screen (AID 1963579); also: nearly all actives have a fitted effect of over 45% in size
In short: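 Metabolic activation used human liver microsomes and NADPH, both 0.5 mg/mL final, over 16 hours at 37 C on p53RE-bla cells (4,000/well). Cytotoxicity measured by CellTiter-Glo luminescence, 30 min at room temperature.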

[8] = p53 small molecule agonists, cell-based qHTS assay: qHTS cell viability counter screen (AID 1963581); also: nearly all actives have a fitted effect of over 45% in size
In short: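 Counter screen read by CellTiter-Glo luminescence (ATP content, 30 min at room temperature), run in the same wells as the beta-lactamase reporter read. HCT-116 p53RE-bla cells saw compounds for 16 h at 37 C.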

[9] = p53 small molecule agonists, cell-based qHTS assay (AID 1963582; active = well fitted activation curve with a large enough effect in the signal ratio in the repeat runs, not every such curve was filed as active; the % refers to the signal ratio)
In short: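 Read-out is beta-lactamase FRET fluorescence after 2 h at room temperature with LiveBLAzer B/G substrate. p53 response element-bla cells were treated 16 h at 37 C with compounds in DMSO, added 5 h after seeding.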

[10] = molecular target: 5-hydroxytryptamine receptor 2A (Homo sapiens) (UniProt P28223); experiment: 5-hydroxytryptamine receptor 2A (HTR2A) small molecule antagonists, cell-based qHTS assay (AID 1963586); also: nearly all actives have a fitted effect of over 45% in size
In short: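 CHO cells stably expressing human HTR2A were plated for 18 h at 37 C, then loaded with calcium dye for 1 h. Compounds were preincubated 5 min at room temperature before DOI (4 nM solution) was added. Kinetic fluorescence was read for 3 min.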

[11] = molecular target: 5-hydroxytryptamine receptor 2A (Homo sapiens) (UniProt P28223); experiment: 5-hydroxytryptamine receptor 2A (HTR2A) small molecule agonists, cell-based qHTS assay (AID 1963587); also: nearly all actives have a fitted effect of over 30% in size
In short: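 Kinetic calcium-flux fluorescence (2 min, 1 sec intervals) after compound addition in agonist mode. HTR2A-CHO cells were cultured 18 h, then dye-loaded 1 h at 37 C.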

[12] = molecular target: Muscarinic acetylcholine receptor M1 (Homo sapiens) (UniProt P11229); experiment: Cholinergic receptor muscarinic 1 (CHRM1) small molecule antagonists, cell-based qHTS assay (AID 1963588); also: nearly all actives have a fitted effect of over 40% in size
In short: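 Compounds were tested at 15 concentrations in three independent runs. Dye-loaded CHRM1-CHO cells were exposed 5 min at room temperature before stimulation by acetylcholine added at 50nM. Intracellular calcium was read kinetically on FDSS for 3 min.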

[13] = molecular target: Muscarinic acetylcholine receptor M1 (Homo sapiens) (UniProt P11229); experiment: Cholinergic receptor muscarinic 1 (CHRM1) small molecule agonists, cell-based qHTS assay (AID 1963589); also: nearly all actives have a fitted effect of over 35% in size
In short: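 Agonist-mode calcium-flux screen: compounds at 15 concentrations, three independent runs, were pin-transferred onto dye-loaded human CHRM1-CHO cells. Fluorescence was then recorded kinetically every second over minutes.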

[14] = cAMP Responsive Elements (CRE) small molecule agonists, cell-based qHTS assay (AID 1963590)
In short: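 Agonist mode: compound added to CRE-bla HEK 293T cells (2,000/well, 18 h after plating) for 3 h at 37 C/5% CO2. Reporter activity detected via FRET beta-lactamase substrate, 2 h room-temperature loading.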

[15] = cAMP Responsive Elements (CRE) small molecule antagonists, cell-based qHTS assay (AID 1963591; active = well fitted inhibition curve with a large enough effect in the signal ratio in the repeat runs, not every such curve was filed as active; the % refers to the signal ratio)
In short: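 Antagonist mode: compounds are added alongside the adenylyl cyclase activator NKH477 (0.25 uM final) to CRE-bla HEK293T cells for 3 h. LiveBLAzer FRET substrate, 2 h at room temperature, reports bla expression.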

[16] = molecular target: Beta-2 adrenergic receptor (Homo sapiens) (UniProt P07550); experiment: Adrenergic beta2 receptor (ADRB2) small molecule antagonists, cell-based qHTS assay (AID 1963592); also: series mostly up to about 92 µM; nearly all actives have a fitted effect of over 50% in size
In short: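 Assay format: CHO-ADRB2 cells, 18-20hr seeding at 37C/5% CO2, then compound plus 1nM isoproterenol agonist mix for 0.5hr RT. Homogeneous time-resolved fluorescence cAMP detection after 1hr, expressed as 665/615 nm ratio.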

[17] = molecular target: D(2) dopamine receptor (Homo sapiens) (UniProt P14416); experiment: Dopamine D2 receptor (DRD2) small molecule agonists, cell-based qHTS assay (AID 1963594); also: nearly all actives have a fitted effect of over 35% in size
In short: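 cAMP accumulation in DRD2-HEK293 cells measured by HTRF after 1 h detection; compounds added 10 min before NKH477 (200nM […]) forskolin-analogue stimulation, 30 min at room temperature, with Ro20-1724 present at 0.1 mM final.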

[18] = molecular target: D(2) dopamine receptor (Homo sapiens) (UniProt P14416); experiment: Dopamine D2 receptor (DRD2) small molecule antagonists, cell-based qHTS assay (AID 1963595; active = well fitted inhibition curve with a large enough effect in the signal ratio in the repeat runs, with a control signal flat; the % refers to the signal ratio)
In short: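 Antagonist mode in DRD2-HEK293 cells: after compound addition with 0.1 mM Ro20-1724, cells received quinpirole (12 nM) and NKH477 (200 nM) for 30 min at room temperature; HTRF cAMP read after 1 h detection.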

[19] = p53 small molecule agonists, cell-based qHTS assay with rat liver microsomes: qHTS cell viability counter screen (AID 1963580); also: nearly all actives have a fitted effect of over 45% in size
In short: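 Cytotoxicity counter screen: intracellular ATP read by CellTiter-Glo luminescence in the p53 reporter wells. HCT-116 p53RE-bla cells were treated for 16 h at 37 C alongside rat liver microsomes and NADPH, each 0.5 mg/mL final.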

[20] = molecular target: Beta-2 adrenergic receptor (Homo sapiens) (UniProt P07550); experiment: Adrenergic beta2 receptor (ADRB2) small molecule agonists, cell-based qHTS assay (AID 1963593);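 also: CHO cells stably overexpressing human ADRB2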
In short: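 CHO cells stably over-expressing ADRB2 were plated overnight at 37C, then dosed with compounds plus a stimulation mix containing 100uM IBMX and 25uM Ro-20-1724 for 0.5hr at room temperature. cAMP was measured by HTRF competition, 1hr.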

Measured: Potency

Chain of Gonadotropin-releasing hormone receptor (Homo sapiens) (P30968 whole entry, looked up): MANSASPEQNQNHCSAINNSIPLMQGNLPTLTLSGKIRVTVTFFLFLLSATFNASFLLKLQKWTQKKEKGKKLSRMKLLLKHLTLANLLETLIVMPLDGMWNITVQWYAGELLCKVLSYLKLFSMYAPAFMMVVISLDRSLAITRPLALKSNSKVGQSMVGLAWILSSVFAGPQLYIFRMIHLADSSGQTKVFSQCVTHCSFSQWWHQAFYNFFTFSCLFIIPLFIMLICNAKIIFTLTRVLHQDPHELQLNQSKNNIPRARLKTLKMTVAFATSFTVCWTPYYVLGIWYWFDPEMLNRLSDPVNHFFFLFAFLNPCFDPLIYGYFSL
Chain of 5-hydroxytryptamine receptor 2A (Homo sapiens) (P28223 whole entry, looked up): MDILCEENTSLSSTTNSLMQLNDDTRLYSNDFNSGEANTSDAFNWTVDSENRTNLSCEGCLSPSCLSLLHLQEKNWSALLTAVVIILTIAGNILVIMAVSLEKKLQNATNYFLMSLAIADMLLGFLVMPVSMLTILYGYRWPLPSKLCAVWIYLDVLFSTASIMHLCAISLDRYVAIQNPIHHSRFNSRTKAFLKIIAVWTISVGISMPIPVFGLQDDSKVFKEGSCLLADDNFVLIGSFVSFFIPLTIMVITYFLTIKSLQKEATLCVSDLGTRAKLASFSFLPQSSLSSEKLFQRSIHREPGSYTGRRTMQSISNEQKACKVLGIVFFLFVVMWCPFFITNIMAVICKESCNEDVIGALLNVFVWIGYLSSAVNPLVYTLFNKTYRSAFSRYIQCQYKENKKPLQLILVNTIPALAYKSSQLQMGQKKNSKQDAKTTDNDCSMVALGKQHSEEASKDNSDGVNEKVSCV
Chain of D(2) dopamine receptor (Homo sapiens) (P14416 whole entry, looked up): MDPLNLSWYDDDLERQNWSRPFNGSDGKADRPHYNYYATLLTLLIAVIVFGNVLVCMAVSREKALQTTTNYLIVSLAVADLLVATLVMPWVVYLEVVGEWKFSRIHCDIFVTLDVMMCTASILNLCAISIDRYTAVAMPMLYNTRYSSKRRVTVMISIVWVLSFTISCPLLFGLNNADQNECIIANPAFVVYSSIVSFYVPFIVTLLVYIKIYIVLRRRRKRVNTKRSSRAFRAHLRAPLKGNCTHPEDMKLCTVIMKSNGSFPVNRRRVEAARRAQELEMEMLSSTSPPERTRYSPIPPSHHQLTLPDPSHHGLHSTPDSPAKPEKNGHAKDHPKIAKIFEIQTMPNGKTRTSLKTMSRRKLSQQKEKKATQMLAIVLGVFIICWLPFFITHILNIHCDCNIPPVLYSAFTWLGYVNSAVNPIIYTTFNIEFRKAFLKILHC
Chain of Beta-2 adrenergic receptor (Homo sapiens) (P07550 whole entry, looked up): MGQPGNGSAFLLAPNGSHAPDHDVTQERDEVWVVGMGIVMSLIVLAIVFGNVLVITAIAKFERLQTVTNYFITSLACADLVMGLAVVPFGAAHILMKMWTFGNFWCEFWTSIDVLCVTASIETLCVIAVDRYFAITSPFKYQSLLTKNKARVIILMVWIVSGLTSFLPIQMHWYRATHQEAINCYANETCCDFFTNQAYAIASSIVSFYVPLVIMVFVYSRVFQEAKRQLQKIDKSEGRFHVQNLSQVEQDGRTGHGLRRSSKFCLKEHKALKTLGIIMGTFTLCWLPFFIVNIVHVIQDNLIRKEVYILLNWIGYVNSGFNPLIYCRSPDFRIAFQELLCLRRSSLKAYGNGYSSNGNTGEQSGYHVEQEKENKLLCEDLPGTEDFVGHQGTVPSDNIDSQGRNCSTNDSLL
Chain of KiSS-1 receptor (Homo sapiens) (Q969F8 whole entry, looked up): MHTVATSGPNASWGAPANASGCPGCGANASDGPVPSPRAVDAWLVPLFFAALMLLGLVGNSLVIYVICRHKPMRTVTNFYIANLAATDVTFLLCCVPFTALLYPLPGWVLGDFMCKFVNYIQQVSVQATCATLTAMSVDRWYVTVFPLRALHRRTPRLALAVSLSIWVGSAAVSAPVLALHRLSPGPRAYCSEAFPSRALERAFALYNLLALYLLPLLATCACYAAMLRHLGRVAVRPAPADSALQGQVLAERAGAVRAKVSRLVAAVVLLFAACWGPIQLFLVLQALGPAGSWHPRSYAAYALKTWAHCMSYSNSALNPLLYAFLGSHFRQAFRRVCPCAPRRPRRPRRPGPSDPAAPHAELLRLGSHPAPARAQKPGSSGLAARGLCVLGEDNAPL
Chain of Muscarinic acetylcholine receptor M1 (Homo sapiens) (P11229 whole entry, looked up): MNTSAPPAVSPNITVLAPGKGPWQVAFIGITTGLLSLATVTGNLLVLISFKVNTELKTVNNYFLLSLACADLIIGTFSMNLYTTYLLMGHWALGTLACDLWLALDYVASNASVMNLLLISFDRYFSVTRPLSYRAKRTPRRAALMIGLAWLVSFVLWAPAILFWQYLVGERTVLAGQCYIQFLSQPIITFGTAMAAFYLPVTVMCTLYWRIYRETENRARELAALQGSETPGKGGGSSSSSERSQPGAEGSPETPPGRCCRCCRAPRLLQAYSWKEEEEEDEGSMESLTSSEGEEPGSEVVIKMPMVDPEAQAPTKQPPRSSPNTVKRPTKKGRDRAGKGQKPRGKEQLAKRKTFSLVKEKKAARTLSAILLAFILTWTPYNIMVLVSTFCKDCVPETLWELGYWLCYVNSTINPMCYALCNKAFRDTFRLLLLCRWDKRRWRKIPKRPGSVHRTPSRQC

CCCCCCCC(=O)OCC
inactive: [1] | [2] | [3] | [4] | [5] | [6] | [7] | [8] | [9] | [10] | [11] | [12] | [13] | [14] | [15] | [16] | [17] | [18]

O=C(O)c1ccc(Cl)c(Cl)c1
inactive: [1] | [2] | [3] | [4] | [5] | [6] | [7] | [19] | [9] | [10] | [11] | [13] | [15] | [16] | [17] | [18]

CCCCCCCCCCCC(=O)N(CC)CC
inactive: [1] | [2] | [3] | [4] | [5] | [6] | [7] | [19] | [9] | [10] | [12] | [13] | [14] | [16] | [17] | [18]

Cc1c(F)cc2c(=O)c(C(=O)O)cn3c2c1CCC3C (centres undefined)
inactive: [1] | [2] | [3] | [4] | [5] | [6] | [19] | [8] | [9] | [10] | [11] | [12] | [13] | [16] | [20] | [17] | [18]

COc1cc2c(cc1N)oc1ccccc12
inactive: [1] | [2] | [3] | [4] | [5] | [6] | [19] | [8] | [9] | [10] | [11] | [12] | [13] | [14] | [15] | [17] | [18]

CC[N+](C)(CC)CCOC(=O)C(O)(c1ccccc1)C1CCCCC1 (centres undefined)
inactive: [1] | [2] | [3] | [4] | [5] | [6] | [7] | [19] | [9] | [10] | [11] | [12] | [13] | [15] | [16] | [17] | [18]

CN1CC(=O)N/C1=N/C(=O)Nc1cccc(Cl)c1
inactive: [1] | [2] | [3] | [4] | [5] | [6] | [7] | [19] | [9] | [10] | [11] | [12] | [13] | [14] | [16] | [20] | [17] | [18]

From PubChem BioAssay (Tox21)
